# Shown are actives, neighbours in structure and some others; about 12% of the full set was active somewhere.
# JMJD2A Tudor inh = blocks the human JMJD2A Tudor domain | Potency, µM (series often up to 114 µM), for the others: top-dose activity change, negative = inhibition, most hits filed as inhibitors | O75164 | AlphaScreen JMJD2A-Tudor / H3K4me3 peptide binding | actives 4.4% (n = 390,000); also: % is scaled to controls: 0 for no effect and ±100 for the full control effect; nearly all actives have a fitted effect of over 50% in size
# L3MBTL1 inh = blocks human L3MBTL1. AlphaScreen L3MBTL1–H3K9me1 peptide binding. Potency, µM (doses to about 57.1 µM), for inactives: at the top dose activity, negative = inhibition, hits mostly inhibitors. actives 0.66% (n = 230,000). AID 485360; also: % is scaled to controls: 0 for no effect and ±100 for the full control effect; nearly all actives have a fitted effect of over 60% in size
#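 L3MBTL1 50 nM + b-AHA-H3(1-15)K9me1 75 nM, 30 min RT; compound added, 30 min RT; streptavidin donor/Ni-chelate acceptor beads 10 ug/mL each final, 30 min RT dark; AlphaScreen read.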
# HP1b binding inh = blocks HP1-beta chromodomain binding to methylated histone tails; AID 540317; Potency, µM (titrated, usually from 114 µM), inactives show at the top dose activity change, negative = inhibition, actives largely listed as inhibitors; P83916; AlphaScreen HP1-beta / biotin-H3K9me3 peptide binding; actives 0.56% (n = 390,000); also: nearly all actives have a fitted effect of over 70% in size
#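 HP1-beta protein (50 nM final) preincubated 30 min at room temperature with biotinylated H3(1-18)K9me3 peptide (50 nM) in PBS pH 7.4, 0.01% Tween-20, then compound added for 30 min. AlphaScreen streptavidin donor/nickel chelate acceptor beads (10 ug/mL final), 30 min dark, luminescence read.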
# Sfp inh = Sfp phosphopantetheinyl transferase inhibition; Q9F4F7; Biochemical Sfp PPTase activity, qHTS; Potency, µM, without a hit: largest response in the series, negative = inhibition, most hits filed as inhibitors; actives 3.5% (n = 310,000); AID 1490;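 also: the enzyme is Sfp with the accession as filed and its product quenches rhodamine fluorescence; 0% = enzyme reaction without inhibitor and -100% = no enzyme wells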
#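 Fluorescence-quenching assay: 15 nM Sfp-PPTase preincubated 15 min at room temperature with compound, then 5 uM rhodamine-CoA and 12.5 uM BHQ-2-labelled YbbR peptide added. Fluorescence (ex 525/em 598 nm) read at start and after 30 min; difference gives rate.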
# BAZ2B block = blocks human BAZ2B | Q9UIF8 | AlphaScreen BAZ2B-H3K14Ac peptide displacement | Potency, µM (top dose mostly 114 µM), without a hit: top-dose activity change, negative = inhibition, usual class: inhibitors | actives 4.4% (n = 360,000); also: % is scaled to controls: 0 for no effect and ±100 for the full control effect; nearly all actives have a fitted effect of over 60% in size
#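 Complex of BAZ2B and biotin-H3K14Ac (50 nM apiece) forms over 30 min at RT, then faces library compounds up to 110 uM for another 30 min; AlphaScreen beads added, 20 min dark incubation, luminescence read.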
# G9a block = inhibitors of human histone lysine methyltransferase G9a | Q96KQ7 | G9a H3K9 monomethylation, AlphaScreen, 2 h | Potency, µM (doses to about 102 µM), for the others: top-dose activity, negative = inhibition, most hits filed as inhibitors | AID 504332 | actives 8.8% (n = 350,000); also: % is scaled to controls: 0 for no effect and ±100 for the full control effect; nearly all actives have a fitted effect of over 75% in size
#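 AlphaScreen detection with an anti-monomethyl H3K9 antibody quantified product after a 2 h room-temperature reaction containing 500 nM biotinylated H3K9 peptide, 20 µM SAM and 20 nM enzyme, which had been preincubated 15 min with compound.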
# Numbers without * were called inactive; ? = inconclusive; . = not tested or not shown; ! = a repeat was not active; [ ] = dose if it differs, or a comment. Calls follow the shape of the dose curve; as a rule, active = well fitted curve in the direction sought with a large enough effect; inconclusive = small, poorly fitted or top-dose-only effect, or another doubt; inactive = no such curve, though single readings can be large; an effect the other way counts as inactive or inconclusive. Potency is read from the fitted curve at half-maximal effect.
SMILES,JMJD2A Tudor inh,L3MBTL1 inh,HP1b binding inh,Sfp inh,BAZ2B block,G9a block
COc1ccc(Nc2ccc([N+](=O)[O-])cc2[N+](=O)[O-])cc1,50.1µM*,?,?,-0.3%,25.1µM*,12.6µM*
Cn1cc(O)nc1NC(=O)Nc1cccc(Cl)c1,.,.,.,2.5%,.,-33.6%[2.33 µM]
CC1CN(S(=O)(=O)c2cc(C(=O)NC(C)c3cccnc3)ccc2Cl)CC(C)O1 (stereo not given),-15.8%,4.8%,19.3%,.,.,.
CCOC(=O)c1ccc(-n2c(CCC(=O)O)ccc2-c2ccc(Br)cc2)cc1,?,.,?,.,50.1µM*,15.8µM*
CCOC(=O)c1c(NC(=O)c2cc(-c3ccc(O)cc3)on2)sc(C(C)=O)c1C,-24.1%,-11.9%,25.5%,-29.0%,-9.0%,22.4µM*
O=C(CCCN1C(=O)/C(=C/c2ccccc2)SC1=S)Nc1cccc(O)c1,?,?,-11.8%,0.3%,?,?
Cc1ccc(NC(=O)CN(C)CC(=O)Nc2ccc(N3CCOCC3)cc2)cc1F,7.94µM*,-2.8%,?,1.5%,17.8µM*,-142.7%[59 µM]
COc1ccc(Cc2nnc(NC(=O)C3CC(=O)N(c4ccc(OC)cc4)C3)s2)cc1 (stereo not given),-9.2%,.,4.2%,10.6%,-11.5%,2.5%
Cc1ccc2c(c1)c(C)c(C)n2CC(O)CN1CCOCC1 (stereo not given),79.4µM*,8.5%,10.4%,1.1%,0.7%,-21.7%[59 µM]
COc1ccc(N2CCN(C(=O)c3cc(N4C(=O)C5C6CCC(C6)C5C4=O)ccc3Cl)CC2)cc1 (stereo not given),-31.0%,-6.0%,6.5%,-20.6%,?,39.8µM*
Cc1nnc(N/N=C\c2ccc(-c3ccccc3[N+](=O)[O-])o2)n1N,?,-11.6%,-7.8%,17.8µM*,70.8µM*,6.31µM*
O=C(COc1ccccc1)NCC(=O)N1CCCC(C(F)(F)F)C1 (stereo not given),-4.7%,.,32.0%,.,.,.
Clc1ccc(/C=N/Nc2nnc(Cl)c3ccccc23)cc1,0.0%,-4.4%,35.5%,6.3%,11.5%,19.4%[59 µM]
CN(C)c1ccc(CNc2ncc(Br)cc2Br)cc1,20µM*,?,-66.3%,-7.4%,14.1µM*,39.8µM*
CCCCN(C(=O)COC(=O)c1ccc(C=O)cc1)c1c(N)n(CCC)c(=O)[nH]c1=O,-3.8%,4.6%,46.3%,.,-0.6%,24.0%[12.7 µM]
CC(=O)[C@@H]1[C@@H](C(=O)c2ccccc2)[C@]2(C(=O)Nc3ccccc32)[C@H]2C=Cc3cc(F)ccc3N12,-35.9%,1.8%,-30.8%,-18.7%,?,8.91µM*
CC(C)Cn1c(-c2ccccc2F)n[nH]c1=S,3.98µM*,.,-13.5%,?,15.6%,1.41µM*
Cc1n[nH]c(=O)c2c(NC(=O)CSc3nc4ccccc4c(=O)n3-c3ccc(OC(F)F)cc3)oc(C)c12,-23.4%,-7.4%,9.6%,.,0.5%,4.3%[0.501 µM]
Nc1ccc2c(c1)C(=O)N(c1ccc3ccccc3c1)C2=O,11.3%,.,63.5%,.,.,.
CN1CCN(CCC(=O)Nc2ccc(Cl)cc2)CC1,-25.0%,.,8.8%,.,-17.2%,11.2µM*
Cc1ccc(/C=C2\SC(=S)N(CC3CCCO3)C2=O)o1 (stereo not given),35.5µM*,?,31.6µM*,10µM*,31.6µM*,5.62µM*
COc1ccc(C(=O)Nc2sc(C)c(C)c2CN2CC(C)OC(C)C2)cc1 (stereo not given),3.8%,0.3%,48.3%,1.8%,-5.2%,11.0%
Cc1ccccc1NC(=O)CN1C(=O)S/C(=C\c2ccc(-c3cccc(C(=O)O)c3C)o2)C1=O,-15.8%[11.4 µM],-2.4%,-33.6%,-29.9%,-35.6%,20µM*
CCOc1cc2[nH]c(=S)n(Cc3ccc(C(=O)O)cc3)c(=O)c2cc1OCC,?,.,-1.4%,-23.1%,-11.2%,17.8µM*
CCOc1cc(CNCc2cc(OC)cc(OC)c2)ccc1OC,1µM*,-2.7%,?,-15.8%,?,39.8µM*
SMILES,JMJD2A Tudor inh,L3MBTL1 inh,HP1b binding inh,Sfp inh,BAZ2B block,G9a block
OC1CCN(Cc2cccc3ccccc23)CC1,79.4µM*,-4.5%,?,-12.6%,50.1µM*,?
Cc1ccc(/C=N/N2CCN(Cc3ccccc3)CC2)o1,-33.1%,.,-2.5%,-25.3%,?,20µM*
CN(C)CCCNS(=O)(=O)c1ccc(N2CCN(Cc3ccc4c(c3)OCO4)CC2)c([N+](=O)[O-])c1,5.62µM*,.,22.4µM*,70.8µM*,22.4µM*,10µM*
Cc1ccccc1-c1nc2c3c(-c4ccccc4)c(-c4ccccc4)oc3ncn2n1,2.0%,.,50.0%,.,-0.1%,6.5%[59 µM]
O=S(=O)(c1cccc2c(Cl)cccc12)N1CCCNCC1,.,.,.,-6.8%,.,18.9µM*!
CCOc1cc(C2c3c(n[nH]c3C)C(=O)N2c2ccc(C)cc2)ccc1O (stereo not given),-1.8%,-9.3%[11.4 µM],15.7%,-7.8%,10.0%,7.7%[12.7 µM]
COc1ccc(CCCO[C@@H](Cn2ccnc2)c2ccc(OC)cc2)cc1,.,.,.,-3.6%,.,.
O=C(Nc1cc(-c2ccccc2)[nH]n1)c1ccc(Cl)cc1,-3.2%,-10.2%,43.7%,16.4%,-15.7%,13.0%
CC(C)(C)c1cn(-c2ccccc2)c(=S)[nH]1,22.4µM*,-8.5%,12.9%,-17.7%,?,7.94µM*
O=C(OCC(=O)N1CCCC1=O)C1CCN(S(=O)(=O)c2ccc(Cl)c(C(F)(F)F)c2)CC1,3.5%,3.0%,50.3%,.,-4.0%,1.1%[12.7 µM]
Cc1ccc(C(=O)C[n+]2cc(-c3ccc(C)cc3)n3c2CCCCC3)cc1,-13.2%,28.3%,7.4%,2.7%,31.3%,?
O=C1ON=C(c2ccccc2)/C1=C/c1ccc(OS(=O)(=O)c2ccccc2)cc1,79.4µM*,-11.4%,?,-27.4%,50.1µM*,8.91µM*
COc1ccc(C(=O)c2sc(Nc3ccccc3)nc2N)cc1,-19.6%,-11.9%,31.4%,-22.5%,-9.6%,-14.9%
COc1ccc(COCC(O)CN2CCN(S(=O)(=O)c3c(F)cccc3F)CC2)cc1OC (stereo not given),-24.1%,.,23.7%,.,.,.
CC(C)NC(=O)N1CCCC2(CCN(C(=O)c3csnn3)CC2)C1,.,.,.,19.9%,.,2.4%[12.7 µM]
O=C(CSc1ccc(-c2ccco2)nn1)Nc1ccc(F)cc1,-13.2%,.,17.8%,28.2µM*,?,.
Cc1ccc(NC(=O)Cn2cc(S(=O)(=O)N3CCCC3)c(S(=O)(=O)N3CCCC3)c2)cc1F,-15.2%,.,30.0%,.,10.7%[57.1 µM],-27.5%[59 µM]
CCCc1cc(C(=O)N/N=C/c2cccn2C)cs1,?,.,?,2.2%,44.7µM*,?
c1ccc2c3c([nH]c2c1)[C@@H]1[C@H]2CC[C@H]([C@H]4CCCN[C@H]42)N1CC3,.,.,.,8.3%,.,10µM*
CC(=O)Nc1ccccc1-c1nc2ccc(C(=O)N3CCN(c4ccccc4)CC3)cc2[nH]c1=O,-17.0%,11.0%,63.3%,-5.7%,2.4%,44.7µM*
